# High-throughput results (PubChem BioAssay)
# ELG1 repair inh: blocks ELG1-dependent DNA repair in HEK293T cells | HEK293T ELG1-luciferase reporter, luminescence, 16 h; DNA damage induced by 5-fluorouridine | Potency, µM (doses to about 46.1 µM), most hits filed as inhibitors | hit rate 2.3% among 330,000 | AID 504467; further: nearly all actives have a fitted effect of over 55% in size
#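 Quantitative HTS, concentration-response format. 2,000 cells/well co-treated with 5-fluorouridine and compound, 16 hr in 5% CO2 at 37 °C; ONE-Glo luminescence read after 30 min.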
# FLuc counter: counter-screen for miR-21 project: firefly luciferase inhibitors or activators; P08659; purified FLuc, Km substrates, luminescence inhibition; Potency, µM (doses to about 57.5 µM), hits mostly inhibitors; hit rate 6.9% among 360,000; further: nearly all actives have a fitted effect of over 55% in size
# Target sequence (P08659 whole entry, looked up): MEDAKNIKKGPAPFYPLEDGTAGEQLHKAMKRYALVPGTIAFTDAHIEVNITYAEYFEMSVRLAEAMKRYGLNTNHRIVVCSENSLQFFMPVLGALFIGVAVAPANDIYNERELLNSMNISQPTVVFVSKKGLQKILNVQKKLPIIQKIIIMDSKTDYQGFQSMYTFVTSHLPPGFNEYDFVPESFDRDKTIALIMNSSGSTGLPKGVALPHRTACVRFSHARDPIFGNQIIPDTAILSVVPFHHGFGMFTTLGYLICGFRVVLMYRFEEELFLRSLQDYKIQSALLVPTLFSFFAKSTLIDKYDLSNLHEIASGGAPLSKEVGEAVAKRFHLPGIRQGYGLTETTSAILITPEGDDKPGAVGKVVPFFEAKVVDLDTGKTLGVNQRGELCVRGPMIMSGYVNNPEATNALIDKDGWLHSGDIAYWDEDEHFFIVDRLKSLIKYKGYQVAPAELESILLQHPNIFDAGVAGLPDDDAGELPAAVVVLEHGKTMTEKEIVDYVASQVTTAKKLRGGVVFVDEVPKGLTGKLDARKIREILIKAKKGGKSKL
#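 Purified P. pyralis luciferase, 10 nM final, with Km-level 10 uM D-luciferin and 10 uM ATP in 50 mM Tris acetate pH 7.5, 10 mM Mg acetate, 0.01% Tween-20, 0.05% BSA; 6-point qHTS titration about 60 µM downward; luminescence read.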
# SMN2 splice up: increases expression of the SMN2 splice variant; HEK293 SMN2-luciferase splicing reporter, luminescence, 30-36 h; Potency, µM (highest dose often 46.1 µM), most hits filed as activators; hit rate 2.8% among 210,000; AID 1458; further: nearly all actives have a fitted effect of over 55% in size
#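 HEK293 cells carry an SMN2 […]–luciferase reporter in which exon 7 inclusion puts luciferase in frame. Cells were plated 10-12 h before compound addition, then incubated 30-36 h at 37C. ONE-Glo luminescence was read; sodium butyrate at 4.5 mM final served as control.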
# Rab9 prom act: activators of Rab9 promoter | Huh7 Rab9 promoter-luciferase reporter, luminescence, 24 h | Potency, µM (highest dose often 9.22 µM), usual class: activators | hit rate 2.8% among 320,000; further: nearly all actives have a fitted effect of over 60% in size
#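 Luminescence from Amplite-detected luciferase (10 minutes, ambient) reports Rab9 promoter activation. Before that, stable Rab9-luciferase Huh7 cells (1500/well, reduced-serum OP-MEM I plus 10% FBS) were exposed to compound for 24 hours at 37C.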
# NPC1 promoter act: NPC1 promoter activation; Huh7 NPC1 promoter luciferase reporter, 24 h; Potency, µM (titrated, usually from 9.22 µM), usual class: activators; hit rate 2.4% among 320,000; AID 485313; further: nearly all actives have a fitted effect of over 60% in size
#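 NPC1 promoter–luciferase Huh7 cells; 24 h compound; luminescence.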
# ELG1 genotoxic: induces genotoxicity in HEK293T cells with luciferase-tagged ELG1 | Potency, µM (titrated, usually from 46 µM), usual class: activators | hit rate 1.3% among 330,000 | HEK293T ELG1-luciferase reporter, luminescence, 16 h; further: nearly all actives have a fitted effect of over 60% in size
#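 Luminescence read-out: rising ELG1-luciferase signal, reflecting elevated ELG1 protein under genetic stress, flags genotoxic compounds. Cells were treated for 16 hr at 37 °C before ONE-Glo detection.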
# Hits are given with their value; - = inactive; ? = inconclusive; . = no result shown; [ ] = remark or other dose. Hits are enriched below; roughly 9.2% of the tested compounds scored in any of these assays. The call rests on the fitted dose curve; in most records, active means well fitted curve in the direction sought with a large enough effect; inconclusive means small, poorly fitted or top-dose-only effect, or another doubt; inactive means no such curve, though single readings can be large; an effect the other way counts as inactive or inconclusive.
SMILES,ELG1 repair inh,FLuc counter,SMN2 splice up,Rab9 prom act,NPC1 promoter act,ELG1 genotoxic
Cc1c(/C=N\NC(=O)c2ccc([N+](=O)[O-])cc2)cnn1C,-,-,-,-,-,-
CCOc1ccc(-c2cc(C(=O)NCCCn3ccnc3)c3cc(Br)ccc3n2)cc1,?,5.4µM,.,-,-,-
Cc1cc(-c2csc(N)n2)c(C)n1C,-,-,-,-,-,-
COc1ccccc1N1CCN(/N=C/c2ccc(C(=O)O)cc2)CC1,?,2.69µM,.,0.708µM,1µM,?
Cc1ccc2oc(-c3cccc(NC(=O)C4CCCO4)c3)nc2c1 (centres undefined),?,4.26µM,12.6µM,-,-,20.6µM
COc1ccc(S(=O)(=O)N2CCN(C(=O)c3ccc(C)o3)CC2)cc1,-,-,.,-,-,-
CCCS(=O)(=O)Nc1cc(-c2cn3cccc(C)c3n2)ccc1C,.,12µM,-,.,.,.
Cc1nc2ccc(NC(=O)N3CCCCC3)cc2nc1C,?,-,-,?,-,-
Cc1c(C(=O)NCC2CCCO2)oc2ccc(Br)cc12 (centres undefined),?,?,.,?,-,23.1µM
COc1ccccc1NC(=O)CSc1oc(-c2ccc(F)cc2)nc1S(=O)(=O)c1ccc(Br)cc1,.,-,-,.,.,.
N#C/C(=C(/O)c1ccc(Br)s1)c1nc2ccccc2[nH]1,?,?,.,-,-,-
O=C(N/N=C/c1cc([N+](=O)[O-])cc(Br)c1O)C12CC3CCC(CC(C3)C1)C2,23.1µM,-,.,-,-,-
Cc1cc(C)n(-c2nc(SCC(=O)NCC3CCCO3)c3c4c(sc3n2)CCCC4)n1 (centres undefined),-,-,.,-,-,-
Cc1sc2ncnc(N3CCC(C(=O)Nc4ccccc4C(C)(C)C)CC3)c2c1C,9.2µM,-,.,-,-,-
O=C(NC1CC1)c1cc2c(F)cccc2s1,-,?,-,-,-,-
CC(C)CC(=O)Nc1cccc(-c2cn3cccnc3n2)c1,.,24µM,.,.,.,.
CCc1ccc(C(=O)Cn2ncc(Cl)c(Cl)c2=O)cc1,-,7.57µM,.,-,-,-
Cc1nc2ccccn2c1C(=O)N=Nc1c(O)n(CCC(C)C)c2ccccc12,9.2µM,-,-,-,-,-
Cc1ccc(C(=O)Nc2ccc(CC(=O)O)cc2)o1,-,?,?,-,-,-
COc1cc(NC(=O)Cn2nc(C(F)(F)F)c(Br)c2C)cc([N+](=O)[O-])c1,18.4µM,-,-[1.84 µM],-,-,-
O=C(c1cc(C(F)(F)F)cc(C(F)(F)F)c1)N1CCC2(CC1)CN(c1ncccn1)C2,.,.,-,.,.,.
O=C(CN1N=C(c2ccccc2)CCC1=O)NCc1ccco1,-,-,-,-,-,-
O=C(NNS(=O)(=O)c1cccc(Cl)c1)c1cc(-c2ccc(F)cc2)nc2ccccc12,-,19µM,-,-,-,-
C(=N\Nc1nc(-c2ccccc2)cs1)/c1cccnc1,?,21.3µM,22.4µM,2.24µM,3.16µM,5.17µM
Cc1noc(NS(=O)(=O)c2ccc(N/C=C\C(=O)c3ccc4c(c3)OCO4)cc2)c1C,?,9.5µM,-,-,-,-
SMILES,ELG1 repair inh,FLuc counter,SMN2 splice up,Rab9 prom act,NPC1 promoter act,ELG1 genotoxic
Cc1ccc(SCc2nc(-c3ccccn3)no2)cc1,?,-[2.3 µM],?,?,?,?
O=C(CSc1nnc(NC(=O)c2ccco2)s1)NC1CCCCC1,-,19µM,-,-,-,-
N=c1scc(-c2ccccc2)n1/N=C/c1ccco1,?,6.7µM,?,3.5µM,?,?
COc1ccc(NC(=O)Nc2cccc([N+](=O)[O-])c2)cc1Cl,?,21.3µM,-,-,-,-
O=C(Nc1cccc(-c2nc3cccnc3s2)c1)c1cccc(Br)c1,.,-,.,.,.,.
C=C(C)CN(CC)C(=O)c1ccc(OC2CCN(S(=O)(=O)N(C)C)CC2)cc1,?,-,.,-,-,-
COCCCNC(=O)Cn1c(=O)n(-c2ccc(C)c(C)c2)c(=O)c2c3c(sc21)CCCCC3,.,-,-,.,.,.
O=C(O)C(=O)/C(=C\c1cccc(Cl)c1)c1ccc2ccccc2n1,?,?,11µM,-,-,?
Cn1c(=NC(=O)CS(=O)(=O)c2ccccc2)sc2ccccc21,?,-,.,?,?,-
COc1ccc(-n2nnc3c(SCC(=O)c4ccccc4)ncnc32)cc1,-,?,-,-,-,-
O=C(COC(=O)c1n[nH]c2ccccc12)c1ccc(F)c(F)c1,-,9.5µM,.,-,-,-
COc1ccc(CC(=O)Nc2ccc(-c3nnc(-c4ccccc4)o3)cc2)cc1OC,?,-,-,-,-,-
O=C(OCc1nc(-c2ccccc2Cl)no1)c1ccco1,-,12µM,.,-,-,-
Cc1ccc(-n2ncc3c2CC(C)(C)CC3NC(=O)c2ccncc2)cc1 (centres undefined),-,-,.,-,-,-
C=CCOC(=O)COc1ccc2c(C)c(CC)c(=O)oc2c1,-,12µM,-,-,-,-
O=C(Nc1ccc(S(=O)(=O)N2CCCCCC2)cc1)c1cc(=O)c2ccccc2o1,.,-,-,.,.,.
CCNC(=O)/C(C#N)=C/c1c(N(Cc2ccccc2)Cc2ccccc2)nc2ccccn2c1=O,12µM,-,-,-,-,-
CCOc1ccc(-c2nnc(SCC(=O)Nc3cccc(Cl)c3C)o2)cc1,.,13µM,.,.,.,.
O=C(NNC(=S)NC(=O)c1ccccc1)c1ccc(O)cc1,-,-,.,-,-,-
